Compound activity (PubChem BioAssay)
UDG counter: UDG inhibition counter-screen | FRET deamination/UDG coupled assay, UDG read, 4 h | hit rate 0.14% among 91,000 | Potency, µM (titrated, usually from 115 µM), actives largely listed as inhibitors; further: nearly all actives have a fitted effect of over 65% in size
DRV1 agonist: agonists of human resolvin D1 receptor DRV1 (GPR32); hit rate 2.5% among 48,000; CHO-K1 GPR32 beta-arrestin PathHunter luminescence, 90 min; zero percent set by DMSO-only wells; activation, % at 76.9 µM; O75388;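 active means activation of at least 60% and not above a set upper limit, about 1 call in 100 departs from these limits; inconclusive means activation of 40% to 60%, or above that upper limit; inactive means activation under 40%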
Target sequence (O75388 whole entry, looked up): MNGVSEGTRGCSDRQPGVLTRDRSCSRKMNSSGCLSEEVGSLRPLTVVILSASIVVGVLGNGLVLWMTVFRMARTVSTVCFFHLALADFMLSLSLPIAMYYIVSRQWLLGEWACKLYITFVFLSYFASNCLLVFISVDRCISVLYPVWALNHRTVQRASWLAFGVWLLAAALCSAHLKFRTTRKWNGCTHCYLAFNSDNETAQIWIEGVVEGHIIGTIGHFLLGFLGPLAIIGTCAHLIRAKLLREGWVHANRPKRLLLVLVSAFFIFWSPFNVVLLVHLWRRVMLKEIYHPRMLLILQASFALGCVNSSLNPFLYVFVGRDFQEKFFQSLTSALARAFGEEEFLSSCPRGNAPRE
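PathHunter enzyme-fragment complementation, CHO-K1 GPR32 stable line; 2,500 cells/well, overnight attach; cpd 90 min 37 °C 5% CO2; detection reagent 1 h RT; chemiluminescence. DMSO = EC0.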
AID inhibitor: activation induced cytidine deaminase inhibition. Potency, µM (titrated, usually from 115 µM), hits mostly inhibitors. hit rate 0.32% among 91,000. AID deamination FRET fluorescence, UDG-coupled, 4 h. AID 1347428; further: nearly all actives have a fitted effect of over 25% in size
Target sequence (Q9GZX7 whole entry, looked up): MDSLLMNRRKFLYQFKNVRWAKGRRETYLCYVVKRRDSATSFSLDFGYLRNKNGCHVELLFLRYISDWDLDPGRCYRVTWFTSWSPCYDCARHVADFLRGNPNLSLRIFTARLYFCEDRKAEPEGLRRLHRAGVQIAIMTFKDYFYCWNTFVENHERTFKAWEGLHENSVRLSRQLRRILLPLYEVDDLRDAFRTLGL
Hits are given with their value. The full list was thinned out, with hits kept by preference. Unless noted, the call rests on the fitted dose curve; in most records, active means well fitted curve in the direction sought with a large enough effect; inconclusive means small, poorly fitted or top-dose-only effect, or another doubt; inactive means no such curve, though single readings can be large; an effect the other way counts as inactive or inconclusive.

What do the screens show for `COc1ccccc1C(=O)Nc1ccc(C(=O)OCc2cc(=O)n3nc(C)sc3n2)cc1`?
UDG counter: inactive; DRV1 agonist: inactive; AID inhibitor: 28µM

What do the screens show for `Cc1ccc(CNC(=O)c2cc3c(s2)-c2ccccc2SC3)cc1`?
UDG counter: inactive; DRV1 agonist: inactive; AID inhibitor: inactive

How did Cc1cc(=O)n(CC(=O)N2CCN(c3ccc(F)cc3)CC2)c2c1c(C)nn2C do in these assays?
UDG counter: inactive; DRV1 agonist: 71; AID inhibitor: inactive

What do the screens show for `COc1ccc(N(C(=O)c2cccc(C)c2)S(=O)(=O)c2ccc(Cl)cc2)cc1`?
UDG counter: inconclusive; DRV1 agonist: inactive; AID inhibitor: inactive

Results for Cc1nn2c(=O)cc(COC(=O)c3ccc(NC(=O)COc4ccccc4F)cc3)nc2s1 ?
UDG counter: inactive; DRV1 agonist: 62; AID inhibitor: inactive

Results for N#C/C(=C\c1ccc(-c2ccc(Cl)c(C(=O)O)c2)o1)c1nc2ccccc2[nH]1 ?
UDG counter: inactive; DRV1 agonist: inactive; AID inhibitor: 28µM

Results for Cc1ccc(OCCn2c(C3CC(=O)N(Cc4ccc(F)cc4)C3)nc3ccccc32)c(C)c1 (configuration not stated) ?
UDG counter: inconclusive; DRV1 agonist: inactive; AID inhibitor: 35.5µM

How did Cc1ccc(CNS(=O)(=O)c2ccc3[nH]c4c(c3c2)CCCC4)cc1 do in these assays?
UDG counter: inactive; DRV1 agonist: 72; AID inhibitor: inactive

What do the screens show for `CCc1nonc1NC(=O)c1oc2ccc(C)cc2c1C`?
UDG counter: inactive; DRV1 agonist: inactive; AID inhibitor: inactive

What do the screens show for `CCSc1nc2c(c(=O)[nH]1)C(c1ccc(C)o1)C1=C(CCCC1=O)N2` (configuration not stated)?
UDG counter: inactive; AID inhibitor: inactive

How did CC(Oc1cccc(Cl)c1)C(=O)NN (configuration not stated) do in these assays?
UDG counter: inactive; AID inhibitor: inactive

What do the screens show for `O=C(CSc1nccn1-c1ccc(Cl)cc1)Nc1ccc(Cl)c(Cl)c1`?
UDG counter: inactive; DRV1 agonist: inactive; AID inhibitor: inactive

What do the screens show for `Cc1ccccc1NS(=O)(=O)c1ccc2[nH]c3c(c2c1)CCCCC3`?
UDG counter: inactive; DRV1 agonist: inactive; AID inhibitor: inactive

How did Nc1c(C(=O)Nc2cccc(Cl)c2)sc2nc3c(cc12)CN(Cc1ccccc1)CC3 do in these assays?
UDG counter: inconclusive; DRV1 agonist: 61; AID inhibitor: inactive

How did COc1cccc(CNC(=O)c2ccc(-c3nc(CS(=O)(=O)c4ccccc4)c(C)o3)cc2)c1 do in these assays?
UDG counter: inactive; DRV1 agonist: inactive; AID inhibitor: inactive

What do the screens show for `CCCCC(=O)N/N=C(\C)Cc1ccccc1`?
UDG counter: inactive; AID inhibitor: inactive

How did CC(=O)c1cccc(NS(=O)(=O)c2ccc(-c3coc(C)n3)cc2)c1 do in these assays?
UDG counter: inactive; AID inhibitor: inactive

How did Cc1ccccc1N1CC(c2nc3ccccc3n2CCC2CCCCC2)CC1=O (configuration not stated) do in these assays?
UDG counter: inconclusive; DRV1 agonist: inactive; AID inhibitor: inconclusive

How did CCOc1ccc(NC(=O)Cn2nnc(C(=O)NCCc3ccccc3)c2N)cc1 do in these assays?
UDG counter: inactive; DRV1 agonist: 87.7; AID inhibitor: inactive

What do the screens show for `COc1ccccc1-c1nnc(SC(C(=O)N2CCCC2)c2ccccc2)n1C` (configuration not stated)?
UDG counter: inactive; AID inhibitor: inactive

How did CC1CCCC(NC(=O)c2ccc(F)cc2F)C1C (configuration not stated) do in these assays?
UDG counter: inactive; AID inhibitor: inactive

How did CCOC(=O)N1CCC(n2c(=O)[nH]c3cc(Cl)ccc32)CC1 do in these assays?
DRV1 agonist: 72

Results for Cc1ccc(C)c(C(=O)CSc2cccc3cccnc23)c1 ?
UDG counter: inactive; AID inhibitor: 35µM

What do the screens show for `O=C(N/N=C/C=C/c1ccccc1[N+](=O)[O-])c1ccccc1NS(=O)(=O)c1cccs1`?
UDG counter: inactive; AID inhibitor: inactive

What do the screens show for `CN(CC(=O)NC1CCCCNC1=O)Cc1cccc(F)c1` (configuration not stated)?
UDG counter: inactive; AID inhibitor: inactive

How did COc1ccc(CC(=O)Oc2ccccc2Br)c(OC)c1 do in these assays?
UDG counter: inactive; AID inhibitor: inactive

How did Cc1nn(C)c2c1c(C(F)(F)F)cc(=O)n2CC(=O)Nc1ccc(F)cc1F do in these assays?
UDG counter: inconclusive; DRV1 agonist: inactive; AID inhibitor: inactive

Results for O=S(=O)(NCc1ccc(F)cc1)c1ccc2[nH]c3c(c2c1)CCCC3 ?
UDG counter: inactive; DRV1 agonist: 118; AID inhibitor: inactive

How did O=c1ccc2ccc(OCc3nc(-c4ccccc4)no3)cc2o1 do in these assays?
UDG counter: inactive; AID inhibitor: inactive

Results for COc1ccc(NCc2cccn2-c2nnc(N3CCCCC3)s2)cc1OC ?
UDG counter: inactive; DRV1 agonist: 84; AID inhibitor: inactive

What do the screens show for `COc1ccccc1N1CCN(CCCNC(=O)c2cnn(-c3ccc(C)c(C)c3)c2C2CCN(C(=O)OC(C)(C)C)CC2)CC1`?
UDG counter: inactive; DRV1 agonist: inactive; AID inhibitor: 50.1µM

Results for COc1ccc(Nc2ncc3c(n2)CCN(Cc2ccc(Br)s2)C3)c(OC)c1 ?
UDG counter: inactive; DRV1 agonist: inactive; AID inhibitor: inactive

How did O=C(c1cccnc1)N1CCN(Cc2c[nH]c3ccccc23)CC1 do in these assays?
UDG counter: inactive; AID inhibitor: inactive

How did Cc1cccc(NC(=O)c2sc3nc4c(cc3c2N)CN(C(C)C)CC4)c1 do in these assays?
UDG counter: inactive; DRV1 agonist: inactive; AID inhibitor: inactive

Results for COc1ccc(-c2cn3nc(N4CCC(C(=O)Nc5ccc(Cl)cc5C)CC4)sc3n2)cc1 ?
UDG counter: inactive; DRV1 agonist: inactive; AID inhibitor: inactive

Results for COc1ccc(-c2nonc2NC(=O)c2ccc(OCC(C)C)cc2)cc1OC ?
UDG counter: inactive; AID inhibitor: inactive

What do the screens show for `COc1cccc(NC(=O)CSc2nc3c([nH]c4ccccc43)c(=O)n2-c2cccc(Cl)c2)c1`?
UDG counter: inactive; DRV1 agonist: inactive; AID inhibitor: inactive

How did CC(NC(=O)Cc1c[nH]c2ccccc12)c1cc2ccccc2o1 (configuration not stated) do in these assays?
UDG counter: inactive; AID inhibitor: inactive

How did CCCCNC(=O)c1cnn2c(C)c(Cc3c(C)cc(C)cc3C)c(C)nc12 do in these assays?
UDG counter: inactive; DRV1 agonist: inactive; AID inhibitor: inconclusive

Results for Cc1ccc(C2C=C(c3ccccc3)Nc3nc(NS(=O)(=O)c4ccc(C)cc4)nn32)cc1 (configuration not stated) ?
UDG counter: inactive; DRV1 agonist: 94; AID inhibitor: inconclusive

What do the screens show for `O=C(Nc1onc2c1CCCC2)c1ccccc1`?
UDG counter: inactive; DRV1 agonist: inactive; AID inhibitor: inactive

How did CN(C)CCCNc1nc(-c2ccncc2)nc2ccccc12 do in these assays?
UDG counter: inactive; AID inhibitor: inactive

How did COc1ccc(-c2cn3c(n2)sc2cc(C(=O)Nc4cc(OC)cc(OC)c4)ccc23)cc1 do in these assays?
UDG counter: inactive; DRV1 agonist: inactive; AID inhibitor: inactive

Results for Cc1cccc(C)c1N1CC(c2nc3ccccc3n2CC(=O)OC(C)C)CC1=O (configuration not stated) ?
UDG counter: inactive; DRV1 agonist: inactive; AID inhibitor: inactive
